The text below walks through data of PubChem BioAssay (NCATS).

Results filed as inconclusive are left out. Active and inactive are the calls of the source. Unless noted, the call rests on the fitted dose curve; in most records, active means well fitted curve in the direction sought with a large enough effect; inconclusive means small, poorly fitted or top-dose-only effect, or another doubt; inactive means no such curve, though single readings can be large; an effect the other way counts as inactive or inconclusive. Some results are limits rather than exact numbers.

The nature of test [1]: Cell Viability - SK-N-SH (AID 435; calls by dose curve;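 further: potency means the concentration at half of the fitted maximal effect; compound exposure lasted 40 h at 37 °C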). The following applies: SK-N-SH neuroblastoma cell viability qHTS. The method, boiled down: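 SK-N-SH neuroblastoma cells (1500/well) treated 40 h at 37 °C in complete medium; viability read as cellular ATP by CellTiter-Glo luminescence. Normalized to DMSO and 100 uM tamoxifen; AC50 from Hill fits of qHTS concentration-response.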
Background: Quantitative high-throughput screening tests each substance at several concentrations.

A short description of test [2]: Cell Viability - N2a (AID 540).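 Further: plate controls were DMSO alone for no effect and tamoxifen control for full effect; nearly all actives have a fitted effect of over 45% in size.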 The following applies: N2a mouse neuroblastoma cell viability; activity change, negative = cytotoxicity: at 92.2 µM (top of the series). The method, boiled down: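 N2a mouse neuroblastoma, 1500 cells/well, 5 hr settle; compound 40 hr, 37 °C; CellTiter-Glo 20 min RT; luminescence; Hill-fit AC50.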
Test [3] can be described thus: Cell Viability - Renal Proximal Tubule (AID 545). Further: nearly all actives have a fitted effect of over 40% in size. The following applies: renal proximal tubule cells viability; series mostly up to 91.7 µM. Put shortly: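 Rat renal proximal tubule primary cells, 1000/well, exposed to compounds for 40 hr at 37 °C in complete medium; cellular ATP read by CellTiter-Glo luminescence. AC50 from concentration-response fitted with standard Hill equation.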

Test [4] can be described thus: Cellular Toxicity (caspase-3) Jurkat (AID 655).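 Further: cells exposed to compound for 16 h at 37 °C before reading.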 The following applies: Jurkat caspase-3 activation, luminescence; caspase-3 activation: at 92.2 µM (top of the series), DMSO = 0%, tamoxifen = 100%. Put shortly: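 Jurkat cells (5000/well) in complete medium exposed 16 h at 37 C; caspase-3/7 activity read by Caspase-Glo luminescence after 20 min at room temperature. Normalized to DMSO and 100 uM tamoxifen; AC50 from Hill fits.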

Test [5] is described as follows: Cellular Toxicity (caspase-3) MRC-5 (AID 659). The following applies: MRC-5 cells, luminescence, normalized: DMSO 0%, 10 µM staurosporine 100%; series mostly up to 91.7 µM. The method, boiled down: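 Luminescent Caspase-Glo 3/7 read-out (1 h, room temperature) after a 16 h, 37 °C compound exposure of MRC-5 lung fibroblasts at 1500 cells/well. Concentration-response AC50 from Hill equation; 0% DMSO, 100% 10 uM staurosporine.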

In test [6] the target is Cytochrome P450 3A4 (Homo sapiens) (UniProt P08684). The experiment in a line: qHTS Assay for Inhibitors and Substrates of Cytochrome P450 3A4 (AID 884). Further: nearly all actives have a fitted effect of over 50% in size. Further: potency means the concentration at half of the fitted maximal effect. The following applies: recombinant CYP3A4, Luciferin-PPXE luminescence; series mostly up to 57.1 µM. The method, boiled down: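 Luminescent readout of luciferin produced by CYP3A4 (20 nM) dealkylation of Luciferin-PPXE, 25 uM (its KM). NADPH-driven reaction ran 60 min at RT after 10 min compound preincubation; data scaled to 57 uM ketoconazole as 100% inhibition.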

Test [7] in a line: MultiTox-Fluor Cytotoxicity Assay - LYMP1-002 - Dead Cells (AID 960). Further: nearly all actives have a fitted effect of over 60% in size. Further: potency means the concentration at half of the fitted maximal effect. The following applies: LYMP1-002 lymphoblastoid cells, dead-cell protease fluorescence; series mostly up to 46.1 µM. The method, boiled down:
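Readout: fluorescence at 485/520 from cell-impermeant bis-AAF-R110 cleaved by proteases leaking from damaged cells. LYMP1-002 lymphoblastoid line, 16 hr compound treatment at 37 C, concentration-response in qHTS format; Hill-equation AC50 values.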

The nature of test [8]: Cell Viability - LYMP2-005 (AID 967).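 Further: plate controls were DMSO only for no effect and 92 µM tetraoctylammonium bromide control for full effect.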 The following applies: LYMP2-005 lymphoblastoid cell viability; series mostly up to 92.2 µM. Put shortly: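 Human lymphoblastoid LYMP2-005 cells, 2,500 per well in complete medium, rested 5 h at 37C then compound-treated 24 h at 37C. Intracellular ATP read by CellTiter-Glo luminescence after 30 min at room temperature; AC50 from Hill-equation fits of concentration-response data.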

Test [9] can be described thus: Cell Viability - LYMP2-002 (AID 977).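 Further: compound exposure lasted 24 h at 37 °C; plate controls were DMSO only for no effect and 92 µM tetraoctylammonium bromide for full effect.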 The following applies: LYMP2-002 lymphoblastoid cell viability, qHTS; series mostly up to 92.2 µM. The method, boiled down:
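Human lymphoblastoid cells (2500/well) in complete medium were preincubated 5 hr at 37 C, then exposed to compounds for 24 hr at 37 C. Intracellular ATP was read by CellTiter-Glo luminescence; AC50 came from Hill-equation concentration-response fits.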

Test [10] can be described thus: qHTS assay for small molecule agonists of retinoid X receptor alpha signaling (AID 588544). The following applies: HEK293T RXRa-UAS-bla, beta-lactamase reporter, 18 h; 530 nm emission.
Test [11] has as its target Thyroid hormone receptor beta (Homo sapiens) (UniProt P10828). In words: qHTS assay for small molecule agonists of thyroid hormone receptor beta signaling (AID 588545; calls by dose curve;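 further: 0% = DMSO only and 100% = 10 nM T3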). The following applies: TR-UAS-bla GripTite HEK 293, beta-lactamase ratio, agonist mode, 18 h; series mostly up to 76.7 µM. Put shortly:
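TR-UAS-bla-GripTite HEK 293 cells in medium with 2% charcoal/dextran FBS, 0.1 mM NEAA and 1 mM sodium pyruvate were treated with titrated compounds for 18 hrs at 37 C. Beta-lactamase reporter was read with CCF4 dye (ex 405, em 460/530 nm); EC50 from Hill fits.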

A short description of test [12]: qHTS assay for small molecule antagonists of retinoid X receptor alpha signaling (AID 588546; active means well fitted inhibition curve with a large enough effect in the signal ratio, with a control signal flat, not every such curve was filed as active; the % refers to the signal ratio;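 further: cells stimulated with 9-cis-retinoic acid as agonist; on the % scale 0 is the no-effect control and ±100 the full control effect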). The following applies: HEK293T RXRa-UAS-bla, beta-lactamase ratio, antagonist mode; measured here: W530 green channel, cytotoxicity proxy. The method, boiled down: (§1)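 Beta-lactamase reporter inhibition, read as CCF4 fluorescence ratio (ex 405, em 460/530 nm) after 2 h at RT. HEK293T UAS-bla cells, 2500/well, were stimulated with 9-cis-RA at 500 or 100 nM final alongside test compound for 18 h at 37 C.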

For test [13], the target named is Retinoic acid receptor RXR-alpha (Homo sapiens) (UniProt P19793). The test is described as above. The following applies: HEK293T RXRa-UAS-bla, beta-lactamase ratio, antagonist mode. Put shortly: as §1
Test [14] deals with Thyroid hormone receptor beta (Homo sapiens) (UniProt P10828). In words: qHTS assay for small molecule antagonists of thyroid hormone receptor beta signaling (AID 588547; active means well fitted inhibition curve with a large enough effect in the signal ratio, with a control signal flat, not every such curve was filed as active; the % refers to the signal ratio;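 further: cells stimulated with 0.4 nM T3 agonist during compound exposure; on the % scale 0 is the no-effect control and ±100 the full control effect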). The following applies: TR-UAS-bla HEK293, beta-lactamase ratio, antagonist mode, 18 h. The method, boiled down: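 Inhibition of T3-driven (0.4nM final) beta-lactamase reporter activity was measured over 0.59 nM to 92 uM compound after 18 h at 37 C. The cells were GripTite HEK293 TR-UAS-bla in charcoal/dextran-stripped serum, with CCF4 ratio read-out and IC50 from Hill fits.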

The target of test [15] is Tumor necrosis factor (Homo sapiens) (UniProt P01375). In words: qHTS assay to identify small molecules that stimulate Tumor Necrosis Factor-alpha (TNF-alpha) secretion (AID 651757; active means well fitted curve in the direction sought with a large enough effect in the signal ratio; the % refers to the signal ratio; further: 0% is about no effect). The following applies: Human cells, HTRF 665/615 ratio; series mostly up to 92.2 µM. Put shortly: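 THP-1 cells, 3000/well; compound 17 hrs, 37 C; add cryptate/XL665 anti-TNF-alpha antibody pair; 3 hr RT; TR-FRET (HTRF) read of secreted TNF-alpha. Quantitative HTS format.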

Test [16] is described as follows: Cell Viability - LYMP2-001 (AID 921).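 Further: 0% = DMSO only and full inhibition = tetraoctylammonium bromide control wells; nearly all actives have a fitted effect of over 70% in size.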 The following applies: LYMP2-001 lymphoblastoid cell viability; series mostly up to 92.2 µM. Put shortly: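 Human lymphoblastoid LYMP2-001 cells, 2500 per well, in complete medium, treated 24 h at 37 C. Viability from cellular ATP by CellTiter-Glo luminescence; AC50 from Hill-equation fits of qHTS concentration-response.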

A short description of test [17]: Cell Viability - LYMP2-015 (AID 971).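 Further: 0% = DMSO only and full effect = 92 µM tetraoctylammonium bromide; nearly all actives have a fitted effect of over 55% in size.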 The following applies: LYMP2-015 lymphoblastoid cell viability; series mostly up to 92.2 µM. Put shortly:
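qHTS cytotoxicity: 2500 cells/well, 5 hr 37 C, compound 24 hr 37 C, CellTiter-Glo 30 min RT, luminescence. Loss of ATP = toxicity; AC50 via standard Hill fit.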

Test [18] is described as follows: Cell Viability - LYMP2-010 (AID 981). Further: on the % scale 0 is the no-effect control and ±100 the full control effect; nearly all actives have a fitted effect of over 55% in size. The following applies: LYMP2-010 lymphoblastoid cell viability, qHTS; series mostly up to 92.2 µM. The method, boiled down: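 qHTS cytotoxicity, 1536-well: 2500 cells/well, 5 hr settle, 24 hr compound at 37 C, CellTiter-Glo 30 min RT, luminescence read. Decrease in ATP = toxicity; AC50 via standard Hill equation. Positive control tetraoctylammonium bromide.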

Test [19] can be described thus: Cell Viability - LYMP2-020 (AID 986).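 Further: plate controls were DMSO only for no effect and tetraoctylammonium bromide at 92 µM for full effect; nearly all actives have a fitted effect of over 55% in size.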 The following applies: series mostly up to 92.2 µM. The method, boiled down: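 qHTS, 2500 cells/well; 5 hr then 24 hr compound exposure, 37 C; CellTiter-Glo luminescence after 30 min RT; ATP decrease taken as cytotoxicity; AC50 via Hill equation; tetraoctylammonium bromide positive control.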
The nature of test [20]: Cell Viability - LYMP2-022 (AID 987).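 Further: 0% = DMSO alone and full effect = tetraoctylammonium bromide at 92 µM; nearly all actives have a fitted effect of over 55% in size.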 The following applies: LYMP2-022 lymphoblastoid cell viability; series mostly up to 92.2 µM. The method, boiled down:
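Luminescent ATP read-out (CellTiter-Glo, 30 min, RT) after 24 hr, 37 C compound exposure of 2500 human lymphoblastoid cells/well in complete medium. Cytotoxicity taken as concentration-dependent ATP loss; AC50 from standard Hill equation.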

Chain of Retinoic acid receptor RXR-alpha (Homo sapiens) (P19793 whole entry, looked up): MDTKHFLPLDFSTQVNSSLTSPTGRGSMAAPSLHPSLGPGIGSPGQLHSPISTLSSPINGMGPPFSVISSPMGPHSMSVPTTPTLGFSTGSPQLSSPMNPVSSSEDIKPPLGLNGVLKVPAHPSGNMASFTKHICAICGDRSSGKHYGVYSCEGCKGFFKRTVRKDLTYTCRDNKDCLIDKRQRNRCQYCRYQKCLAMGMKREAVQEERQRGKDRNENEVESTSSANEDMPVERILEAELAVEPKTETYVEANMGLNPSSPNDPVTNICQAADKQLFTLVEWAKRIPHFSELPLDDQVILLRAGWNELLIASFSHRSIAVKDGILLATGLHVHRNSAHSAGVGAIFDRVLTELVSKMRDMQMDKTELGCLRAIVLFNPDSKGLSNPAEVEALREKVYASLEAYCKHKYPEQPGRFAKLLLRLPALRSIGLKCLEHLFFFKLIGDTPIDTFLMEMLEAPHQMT
Chain of Tumor necrosis factor (Homo sapiens) (P01375 whole entry, looked up): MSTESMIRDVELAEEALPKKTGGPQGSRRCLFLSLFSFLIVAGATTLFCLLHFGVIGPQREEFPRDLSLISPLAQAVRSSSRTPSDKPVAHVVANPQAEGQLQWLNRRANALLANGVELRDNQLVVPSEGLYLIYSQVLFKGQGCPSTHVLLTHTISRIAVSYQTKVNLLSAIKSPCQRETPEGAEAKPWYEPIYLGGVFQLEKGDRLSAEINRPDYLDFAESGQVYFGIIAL
Chain of Thyroid hormone receptor beta (Homo sapiens) (P10828 whole entry, looked up): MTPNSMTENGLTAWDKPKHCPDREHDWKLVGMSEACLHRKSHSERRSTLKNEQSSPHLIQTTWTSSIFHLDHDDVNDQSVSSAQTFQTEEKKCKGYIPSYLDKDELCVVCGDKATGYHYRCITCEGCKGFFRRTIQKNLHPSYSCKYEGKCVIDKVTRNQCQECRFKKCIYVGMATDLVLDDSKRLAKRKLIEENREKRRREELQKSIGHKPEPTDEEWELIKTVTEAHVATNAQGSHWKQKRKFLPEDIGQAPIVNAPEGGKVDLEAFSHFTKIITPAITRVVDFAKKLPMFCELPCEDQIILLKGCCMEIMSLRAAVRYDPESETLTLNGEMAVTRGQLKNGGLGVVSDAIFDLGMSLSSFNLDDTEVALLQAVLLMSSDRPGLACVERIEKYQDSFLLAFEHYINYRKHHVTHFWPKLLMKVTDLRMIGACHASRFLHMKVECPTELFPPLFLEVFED
Chain of Cytochrome P450 3A4 (Homo sapiens) (P08684 whole entry, looked up): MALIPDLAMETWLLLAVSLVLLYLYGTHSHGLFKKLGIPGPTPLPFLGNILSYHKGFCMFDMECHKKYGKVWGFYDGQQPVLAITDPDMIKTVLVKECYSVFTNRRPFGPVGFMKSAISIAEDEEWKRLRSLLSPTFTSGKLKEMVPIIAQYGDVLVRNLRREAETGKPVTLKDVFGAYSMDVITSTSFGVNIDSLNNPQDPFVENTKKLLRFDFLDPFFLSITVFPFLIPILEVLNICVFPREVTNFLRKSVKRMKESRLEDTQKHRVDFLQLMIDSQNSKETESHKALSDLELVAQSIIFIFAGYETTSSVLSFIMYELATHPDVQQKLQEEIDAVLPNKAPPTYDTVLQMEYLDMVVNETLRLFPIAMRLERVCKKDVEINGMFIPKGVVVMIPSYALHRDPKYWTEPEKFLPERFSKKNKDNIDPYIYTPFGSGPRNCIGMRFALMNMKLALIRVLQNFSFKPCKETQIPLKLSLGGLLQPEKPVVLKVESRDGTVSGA

In the case of `O=[N+]([O-])c1ccccc1CCl`, the Potency in test [1] was > 92 µM (inactive). Also, the Potency entry in test [2], in test [6], in test [7], in [8], in test [9] and in [11] was “inactive” throughout. Moreover, the compound was classed as inactive in [3], in [5] and in [15]. For the same compound, in [4], the caspase-3 activation was -0.153% (inactive). The max response was -8.73% in test [10], 9.99% in [12] and -4.02% (inactive) in [13]. For the same compound, the activity change % (negative = inhibition) in test [14] is 8.81% (inactive).

As to `Cc1cc(C)cc(OP(=O)(Oc2cc(C)cc(C)c2)Oc2cc(C)cc(C)c2)c1`, the Potency in [1] was > 92 µM (inactive); in [6] it was 2.51 µM (active); in test [7] it was 31.6 µM (active). Besides, the activity change, negative = cytotoxicity in [2] was -83.5% (active). Further, the result in [3], in test [5] and in test [15] was inactive. Moreover, the caspase-3 activation in test [4] is 0.111% (inactive). Besides, the Potency entry in test [16], in [8], in [17], in test [9], in test [18] and in [19] was “inactive” throughout. In addition, the Potency result in [20] and in test [11] was “inactive” in each case. Further, the max response in [10] is -11.1%; in test [12], 17.8%; in test [13], 28.5% (inactive). For the same compound, the activity change % (negative = inhibition) in test [14] is 2.87% (inactive).

Regarding `COC(=O)Nc1cccc(OC(=O)Nc2cccc(C)c2)c1`, the Potency in test [1] was > 92 µM (inactive); in test [6] it was 25.1 µM (active). Further, the Potency entry in [2], in test [16], in [7], in test [8], in [17] and in test [9] was “inactive” throughout. Further, the Potency result in test [18], in [19], in test [20] and in [11] was “inactive” each time. For the same compound, the call in [3], in test [5] and in test [15] was inactive. In addition, the caspase-3 activation in test [4] was 1.17% (inactive). In addition, the figures for the max response in test [10], in test [12] and in test [13] were 14%, -2.23% and 4.03% (inactive), respectively. The activity change % (negative = inhibition) in test [14] was -5.68% (inactive).
